These results are taken from PubChem BioAssay (Tox21).

Several values for one entry are separate records, joined by “and”; a condition that tells them apart may be missing. Identical values can stand only once. Records with an inconclusive call do not appear. Activity calls are given as the source filed them. Unless noted, the call rests on the fitted dose curve; in most records, active means well fitted curve in the direction sought with a large enough effect in the repeat runs; inconclusive means weak or mixed curves; inactive means no such curve, though single readings can be large; an effect the other way counts as inactive or inconclusive. Positions of bridges follow the written chain, without caps; N, C: chain ends. Non-standard residues stand in square brackets, D forms with d. Residues, ends and D or L forms follow the SMILES beside them. Orn = NCCC[C@H](N)C(=O)O; Mpa = O=C(O)CCS

A short description of assay [1]: qHTS assay for small molecule agonists of the p53 signaling pathway (AID 651631; calls by dose curve; further: nearly all actives have a fitted effect of over 15% in size; further: potency means the concentration at half of the fitted maximal effect). The procedure, abridged:
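HCT-116 cells carrying a beta-lactamase reporter under p53 response elements were dosed with compound for 16 h at 37 °C. LiveBLAzer B/G FRET substrate was then added for 2 h at room temperature, and fluorescence intensity was read to detect pathway agonism.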
Background: Quantitative high-throughput screening tests each substance at several concentrations.

The nature of assay [2]: qHTS assay for small molecules that induce genotoxicity in human embryonic kidney cells expressing luciferase-tagged ATAD5 (AID 651632). Further: nearly all actives have a fitted effect of over 15% in size. Further: potency means the concentration at half of the fitted maximal effect. In short, it runs like this: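 DMSO vehicle served as the control. HEK293T reporter cells, 16 hr at 37C, then 30 min Amplite at room temperature; ATAD5 induction is measured as luciferase activity.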
Assay [3] can be described thus: qHTS assay for small molecule agonists of the p53 signaling pathway - cell viability (AID 651633; calls by dose curve; further: nearly all actives have a fitted effect of over 30% in size; further: potency means the concentration at half of the fitted maximal effect). In short, it runs like this: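 Viability counter-read: CellTiter-Glo luminescence (30 min, room temperature) in the same p53RE-bla plates. These plates had been exposed to compounds for 16 h at 37 C.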
A short description of assay [4]: qHTS assay for small molecules that induce genotoxicity in human embryonic kidney cells expressing luciferase-tagged ATAD5 - cell viability (AID 651634; calls by dose curve; further: nearly all actives have a fitted effect of over 25% in size; further: potency means the concentration at half of the fitted maximal effect). The procedure, abridged:
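Here HEK293T cells with the ATAD5 luciferase reporter are incubated with test compounds for 15.5 hr, and cytotoxicity is then gauged by measuring protease activity in live cells using fluorescence.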

Assay [5] in a line: qHTS assay for small molecule disruptors of the mitochondrial membrane potential - cell viability (AID 720634; calls by dose curve;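 further: human HepG2 liver cancer cells; series mostly up to about 83 µM; nearly all actives have a fitted effect of over 20% in size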). The procedure, abridged:
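Viability of HepG2 cells is scored from ATP content by luminescence; cells are exposed to compound for 1 hr at 37 C and 5% CO2, then dosed with m-MPI dye before the CellTiter-Glo reagent.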

The nature of assay [6]: qHTS assay for small molecule disruptors of the mitochondrial membrane potential (AID 720635). Further: potency means the concentration at half of the fitted maximal effect. In short, it runs like this:
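Mitochondrial membrane potential tracked with Mito-MPS dye, red aggregates (ex 540/em 590 nm) against green monomers (ex 490/em 535 nm). Compound treatment 1 hr at 37C, dye 30 min in HepG2.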

Assay [7] is described as follows: qHTS assay to test for compound auto fluorescence at 590 nm (red) in HepG2 cells (AID 720674). The procedure, abridged: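 1 hr compound incubation on HepG2 cells, 37 C, 5% CO2; plate read ex 540 nm / em 590 nm; intensities reported as Rose Bengal sodium equivalents.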
A short description of assay [8]: qHTS assay to test for compound auto fluorescence at 535 nm (green) in HepG2 cells (AID 720675).
The nature of assay [9]: qHTS assay to test for compound auto fluorescence at 460 nm (blue) in HEK293 cells (AID 720678). The procedure, abridged:
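Measured: blue fluorescence (Ex 405/Em 460 nm) of compound-treated HEK293 cells, incubated overnight at 37C with 5% CO2 and scaled to triamterene equivalents.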

Assay [10] is described as follows: qHTS assay to test for compound auto fluorescence at 590 nm (red) in HEK293 cells (AID 720679). The procedure, abridged:
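Using HEK293 cells at 2,000 per well, the screen added 23 nL of each compound after cell attachment and incubated overnight (37C, 5% CO2). The plate reader then captured red-label fluorescence, Ex/Em 540/590nm.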

For `OC[C@@H](O)C(O)[C@H](O)CO`, the Potency entry in [1], in [2], in [3], in assay [4], in assay [5] and in [6] was “inactive” throughout. For the same molecule, the Potency result in assay [7], in assay [8], in assay [9] and in assay [10] was “inactive” in each case.

Turning to `CCCCCCCCCCCCCCCC(=O)OC[C@@H](COP(=O)([O-])OCC[N+](C)(C)C)OC(=O)CCCCCCCCCCCCCCC`, the Potency entry in assay [1], in assay [2], in assay [3], in assay [4], in [5] and in assay [6] was “inactive” in each case. For the same molecule, the Potency entry in assay [7], in assay [8], in assay [9] and in [10] was “inactive” each time.

As for `CCOc1ccc(C[C@H]2NC(=O)CCSSC[C@@H](C(=O)N3CCC[C@H]3C(=O)N[C@@H](CCCN)C(=O)NCC(N)=O)NC(=O)[C@H](CC(N)=O)NC(=O)[C@H]([C@@H](C)O)NC(=O)[C@H]([C@@H](C)CC)NC2=O)cc1` ([Mpa][dY](Et)ITNCP[Orn]G-NH2; disulfide 1-6), the Potency result in assay [1], in assay [2], in [3], in [4], in assay [5] and in [6] was “inactive” in each case. Further, the Potency entry in [7], in assay [8], in assay [9] and in assay [10] was “inactive” in each case.

Consider `CCOC(=O)[C@H](CCc1ccccc1)N[C@@H](C)C(=O)N1CC2(C[C@H]1C(=O)O)SCCS2`, for which the Potency entry in assay [1], in assay [2], in assay [3], in assay [4], in assay [5] and in assay [6] was “inactive” throughout. Further, the Potency entry in assay [7], in assay [8], in [9] and in assay [10] was “inactive” in each case.

For the molecule `O=P(O)(O)OC(Cn1cncn1)(Cn1cncn1)c1ccc(F)cc1F`, the Potency result in assay [1], in assay [2], in assay [3], in [4], in assay [5] and in assay [6] was “inactive” throughout. For the same molecule, the Potency result in assay [7], in assay [8], in assay [9] and in assay [10] was “inactive” each time.

With `CCOC(=O)CCC(=O)O[C@H]1[C@H](O[C@@H]2[C@@H](C)[C@H](O[C@H]3C[C@@](C)(OC)[C@@H](O)[C@H](C)O3)[C@@H](C)C(=O)O[C@H](CC)[C@@](C)(O)[C@H](O)[C@@H](C)C(=O)[C@H](C)C[C@@]2(C)O)O[C@H](C)C[C@@H]1N(C)C`, the Potency result in [1], in assay [2], in assay [3], in assay [4], in [5] and in assay [6] was “inactive” throughout. Also, the Potency entry in assay [7], in assay [8], in assay [9] and in assay [10] was “inactive” throughout.

For the molecule `O=P(O)(O)C(O)(Cc1cnc2ccccn12)P(=O)(O)O`, the Potency result in [1], in [2], in assay [3], in assay [4], in assay [5] and in [6] was “inactive” in each case. Besides, the Potency result in assay [7], in [8], in [9] and in [10] was “inactive” each time.

Consider `CCCCCCCCCCCCCCCC(=O)OC[C@@H](NC(=O)C(Cl)Cl)[C@H](O)c1ccc([N+](=O)[O-])cc1`, for which the Potency entry in [1], in assay [2], in assay [3], in [4], in assay [5] and in [7] was “inactive” throughout. The Potency entry in assay [8], in [9] and in assay [10] was “inactive” throughout. Moreover, the Potency in assay [6] is 33.5 µM (active).

For the molecule `Cc1cc(-n2c(=O)[nH]c(=O)n(C)c2=O)ccc1Oc1ccc(S(=O)(=O)C(F)(F)F)cc1`, the Potency result in [1], in [2], in [3], in [4], in [5] and in assay [6] was “inactive” each time. The Potency entry in assay [8], in [9] and in [10] was “inactive” each time.

Regarding `Cn1nnnc1SCC1=C(C(=O)O)N2C(=O)[C@@H](NC(=O)[C@H](O)c3ccccc3)[C@H]2SC1`, the Potency result in [1], in assay [2], in [3], in [4], in assay [5] and in assay [6] was “inactive” in each case. In addition, the Potency entry in assay [7], in assay [8], in [9] and in [10] was “inactive” in each case.

Take `COC(=O)CCC(=O)CN`: the Potency entry in assay [1], in assay [2], in assay [3], in [4], in [5] and in assay [6] was “inactive” throughout. In addition, the Potency entry in assay [7], in assay [8], in assay [9] and in assay [10] was “inactive” each time.

With `CC(C)CN(C[C@@H](O)[C@H](Cc1ccccc1)NC(=O)O[C@H]1CO[C@H]2OCC[C@H]21)S(=O)(=O)c1ccc(N)cc1`, the Potency result in assay [1], in assay [2], in assay [3], in assay [4], in assay [5] and in assay [6] was “inactive” throughout. The Potency result in assay [7], in assay [8], in assay [9] and in assay [10] was “inactive” in each case.

For `CC(C(=O)O)c1ccc(C2CCCCC2)c2ccccc12` (centres undefined), the Potency entry in assay [1], in assay [2], in assay [3], in [4], in [5] and in [7] was “inactive” throughout. The Potency result in [8], in [9] and in assay [10] was “inactive” in each case.

Take `C#CCC(Cc1cnc2nc(N)nc(N)c2n1)c1ccc(C(=O)N[C@@H](CCC(=O)O)C(=O)O)cc1` (some centres undefined): the Potency is 266 nM (active) in assay [1], 0.266 µM (active) in assay [3] and 211 nM (active) in assay [4]. The Potency entry in assay [2], in assay [5], in assay [6], in assay [8] and in assay [10] was “inactive” in each case.

Regarding `CC(=O)[C@]1(O)Cc2c(O)c3c(c(O)c2[C@@H](O[C@H]2C[C@H](N)[C@H](O)[C@H](C)O2)C1)C(=O)c1c(O)cccc1C3=O`, the Potency in assay [1] is 944 nM (active) and 2.37 µM (active); in [2] it was 750 nM (active) and 944 nM (active); in [4] it was 10.6 µM (active) and 11.9 µM (active); in assay [6] it was 441 nM (active) and 5.31 µM (active). Moreover, the Potency result in assay [3], in assay [5], in assay [7], in [9] and in assay [10] was “inactive” throughout.

In the case of `CS(=O)(=O)OCCCNCCCOS(C)(=O)=O`, the Potency entry in [1], in assay [2], in assay [3], in [4], in [5] and in assay [6] was “inactive” throughout. The Potency entry in [8], in assay [9] and in assay [10] was “inactive” in each case.

For `NCCC[C@H](N)C(=O)O`, the Potency entry in [1], in assay [2], in [3], in [4], in [5] and in [6] was “inactive” in each case. Further, the Potency result in assay [7], in [8], in assay [9] and in assay [10] was “inactive” throughout.

As for `CCNC(=O)[C@@H]1CCCN1C(=O)[C@H](CCCN=C(N)N)NC(=O)[C@H](CC(C)C)NC(=O)[C@@H](CC(C)C)NC(=O)[C@H](Cc1ccc(O)cc1)NC(=O)[C@H](CO)NC(=O)[C@H](Cc1c[nH]c2ccccc12)NC(=O)[C@H](Cc1cnc[nH]1)NC(=O)[C@@H]1CCC(=O)N1`, the Potency result in assay [1], in assay [2], in assay [3], in assay [4], in assay [5] and in [6] was “inactive” each time. The Potency result in assay [7], in assay [8], in assay [9] and in assay [10] was “inactive” in each case.
